Hits are enriched below; roughly 5.8% of the tested compounds scored in any of these assays.
SW480 rerep: DNA re-replication induction in SW480 cells. SW480 DNA re-replication, Hoechst DNA content imaging, 48 h. Potency, µM (top dose mostly 46.1 µM), without a hit: at the highest dose re-replication activation, hits mostly activators. 340,000 compounds, 1.8% hits. AID 624297; also: % of control where 0% means no effect; nearly all actives have a fitted effect of over 55% in size
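DNA re-replication was detected as more nuclei of elevated Hoechst intensity after 48 hr exposure to compound (23 nL pinned per well of 250 cells).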
PINK1 modulator: modulators of PINK1 expression; PINK1 immunofluorescence, high-content cytometry, 24 h; Potency, µM (highest dose often 76.6 µM), for inactives: at the highest dose activation (PINK1 increase), actives largely listed as activators; 410,000 compounds, 0.2% hits; active = well fitted activation curve with a large enough effect; inconclusive = small, poorly fitted or top-dose-only effect; cell line not stated here; also: % of control where 0% means no effect; nearly all actives have a fitted effect of over 65% in size
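Decision-based qHTS: stable cells, 24 h exposure to five compound concentrations, CCCP as control. Fixed cells stained for PINK1 plus nuclear, mitochondrial and cell markers, cytometer read.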
MCF10A rereplic: DNA re-replication induction in MCF 10a cells | 350,000 compounds, 2.9% hits | Potency, µM (doses to about 46.1 µM), inactives show at the highest dose activity, positive = re-replication, actives largely listed as activators | AID 624296 | MCF 10A DNA re-replication, Hoechst nuclear intensity, 48 h; also: % of control where 0% means no effect; nearly all actives have a fitted effect of over 50% in size
12-LOX inh: blocks human arachidonate 12S-lipoxygenase | 580,000 compounds, 1.1% hits | Potency, µM (doses to about 108 µM), for the others: top-dose activity change, negative = inhibition, usual class: inhibitors | P18054 | purified 12hLO, xylenol orange hydroperoxide absorbance | AID 1671190; also: % is scaled to controls: 0 for no effect and ±100 for the full control effect
Target sequence (P18054 whole entry, looked up): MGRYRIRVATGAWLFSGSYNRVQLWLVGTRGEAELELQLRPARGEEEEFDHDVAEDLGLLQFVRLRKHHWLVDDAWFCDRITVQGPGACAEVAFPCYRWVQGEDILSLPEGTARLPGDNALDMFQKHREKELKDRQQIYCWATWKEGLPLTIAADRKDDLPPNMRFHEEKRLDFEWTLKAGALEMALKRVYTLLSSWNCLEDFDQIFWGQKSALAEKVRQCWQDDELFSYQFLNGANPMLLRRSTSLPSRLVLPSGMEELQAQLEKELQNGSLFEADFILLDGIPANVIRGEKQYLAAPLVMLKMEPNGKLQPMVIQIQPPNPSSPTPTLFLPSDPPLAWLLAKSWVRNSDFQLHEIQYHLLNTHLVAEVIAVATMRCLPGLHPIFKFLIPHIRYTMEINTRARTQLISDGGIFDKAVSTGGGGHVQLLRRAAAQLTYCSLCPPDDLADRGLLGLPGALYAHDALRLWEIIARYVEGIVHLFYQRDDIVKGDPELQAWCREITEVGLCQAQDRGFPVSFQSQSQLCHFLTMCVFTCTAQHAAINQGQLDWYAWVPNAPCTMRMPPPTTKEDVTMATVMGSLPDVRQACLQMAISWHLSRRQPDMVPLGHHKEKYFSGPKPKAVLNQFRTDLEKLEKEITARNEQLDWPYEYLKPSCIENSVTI
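Purified human 12hLO (150 nM final) in 25 mM Hepes, 0.01% Triton X-100, pH 7.0 was preincubated 15 min at room temperature with compound. Then 40 uM arachidonic acid was added, 30 min. Hydroperoxide was read by Fe-XO absorbance ratio 573/405 nm.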
KB-3-1 tox: kills parental KB-3-1 adenocarcinoma cells; KB-3-1 viability, CellTiter-Glo ATP luminescence, 72 h; Potency, µM (top dose mostly 46.1 µM), hits mostly cytotoxic; 400,000 compounds, 1.4% hits; AID 1347075; also: % is scaled to controls: 0 for no effect and ±100 for the full control effect; nearly all actives have a fitted effect of over 60% in size
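Parental KB-3-1 adenocarcinoma cells in phenol-red-free DMEM with 10% FBS were pin-treated with compounds at several concentrations, incubated 72 h at 37 °C, and viability read by CellTiter-Glo luminescence; concentration-effect curves were fitted after normalization.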
KB-V1 MDR tox: KB-V1 MDR subline cytotoxicity; AID 1347076; KB-V1 MDR cells viability, CellTiter-Glo, 72 h; Potency, µM (doses to about 46.1 µM), most hits filed as cytotoxic; 400,000 compounds, 3.4% hits; also: % is scaled to controls: 0 for no effect and ±100 for the full control effect; nearly all actives have a fitted effect of over 60% in size
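qHTS viability screen in drug-selected KB-V1 MDR cells: 72 h compound treatment at 37 degrees C, ATP luminescence end point.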
* hit, by the source's call; ! = a repeat was not active; [ ] = remark or other dose. Unless noted, calls follow the shape of the dose curve; as a rule, active = well fitted curve in the direction sought with a large enough effect; inconclusive = small, poorly fitted or top-dose-only effect, or another doubt; inactive = no such curve, though single readings can be large; an effect the other way counts as inactive or inconclusive. Potency is read from the fitted curve at half-maximal effect.

Results for CCCN1C/C(=C/c2ccc3c(c2)OCO3)C(=O)/C(=C/c2ccc3c(c2)OCO3)C1 ?
SW480 rerep: 4.6µM*; PINK1 modulator: -3%; MCF10A rereplic: inconclusive; 12-LOX inh: inconclusive; KB-3-1 tox: 23µM*; KB-V1 MDR tox: inconclusive

How did CC(C)C[C@H]1CNC(=S)N1CC1CCCN1C[C@H](Cc1ccccc1)N1C[C@H](Cc2ccc(O)cc2)N(CC2CCCCC2)C1=S (some centres undefined) do in these assays?
SW480 rerep: 4.6µM*; PINK1 modulator: 7%; MCF10A rereplic: -41%; 12-LOX inh: inconclusive; KB-3-1 tox: inconclusive; KB-V1 MDR tox: inconclusive

Results for Cc1ccccc1C1=NC(C(F)(F)F)(C(F)(F)F)c2c(n(C)c(=O)n(C)c2=O)N1 ?
SW480 rerep: -7%; PINK1 modulator: 5%; MCF10A rereplic: 8%; 12-LOX inh: -3%; KB-3-1 tox: inconclusive; KB-V1 MDR tox: 16µM*

What do the screens show for `CN(C)C(=O)c1ccc(Br)s1`?
12-LOX inh: -13%

How did CCC(C)(C)NC(=O)c1ccc(C(=O)O)cc1 do in these assays?
12-LOX inh: -4%

What do the screens show for `COc1ccc(C(CNC(=O)c2cc3c(s2)CCC(C)C3)N2CCOCC2)cc1` (centres undefined)?
SW480 rerep: 5%; PINK1 modulator: -2%; MCF10A rereplic: inconclusive; 12-LOX inh: -4%; KB-3-1 tox: inactive; KB-V1 MDR tox: inactive

What do the screens show for `O=C(N1CCN(Cc2ccccc2)CC1)C(F)(F)C(F)(F)C(F)(F)C(F)(F)F`?
12-LOX inh: 28µM*

Results for Cc1nc(-c2cccs2)c(CC(=O)N2CCc3ccccc3C2)s1 ?
12-LOX inh: 8.9µM*

Results for Cc1ccc2nc(-c3ccc(NC(=O)c4cccc(F)c4)cc3)oc2c1 ?
12-LOX inh: -49%

Results for O=C(Nc1ccc(N2CCN(c3ncccc3C(F)(F)F)CC2)nc1)c1cccs1 ?
SW480 rerep: 0%; PINK1 modulator: -1%; MCF10A rereplic: inconclusive; 12-LOX inh: -5%; KB-3-1 tox: 16µM*; KB-V1 MDR tox: 18µM*

Results for CCN(CC)c1nc2ccccc2nc1C(C#N)C(=O)NCCCOC (centres undefined) ?
SW480 rerep: inconclusive; PINK1 modulator: 2%; MCF10A rereplic: 28%; 12-LOX inh: inconclusive; KB-3-1 tox: inconclusive; KB-V1 MDR tox: inconclusive

How did CCOP(=O)(OCC)c1nc(Cc2ccc(Cl)cc2)oc1NCc1ccco1 do in these assays?
12-LOX inh: -3%

How did CSCCC(NS(=O)(=O)c1cccs1)C(=O)Nc1ccc(C)c(Cl)c1 (centres undefined) do in these assays?
PINK1 modulator: 11%; 12-LOX inh: 50µM*; KB-3-1 tox: inactive; KB-V1 MDR tox: inactive

How did CCOC(=O)N1CCN(C(=O)CCCCCn2c(=S)[nH]c3cc4c(cc3c2=O)OCO4)CC1 do in these assays?
SW480 rerep: -9%; PINK1 modulator: 3%; MCF10A rereplic: -4%; 12-LOX inh: -3%; KB-3-1 tox: inactive; KB-V1 MDR tox: inactive

How did CC(C)(C)c1csc(NC(=O)c2ccccc2O)n1 do in these assays?
SW480 rerep: -10%[9.22 µM]; PINK1 modulator: 28µM*; MCF10A rereplic: inconclusive; 12-LOX inh: inconclusive; KB-3-1 tox: inconclusive; KB-V1 MDR tox: inconclusive

How did CCOC(=O)c1cc(NC(=O)c2cccc(-c3cc4ccccc4oc3=O)c2)ccc1N1CCOCC1 do in these assays?
12-LOX inh: 8.9µM*

Results for O=c1[nH]c(-c2ccc(O)cc2)nc2scc(-c3cccs3)c12 ?
SW480 rerep: 12%; PINK1 modulator: 1%; MCF10A rereplic: 7.3µM*; 12-LOX inh: -7%; KB-3-1 tox: inactive; KB-V1 MDR tox: inactive

How did CC(=O)Nc1sc2c(c1C(c1ccncc1)N1CCOCC1)CCCC2 (centres undefined) do in these assays?
SW480 rerep: 0%; PINK1 modulator: 3%; MCF10A rereplic: -1%; 12-LOX inh: -14%; KB-3-1 tox: inactive; KB-V1 MDR tox: inactive

How did O=C1/C(=C\c2ccco2)NC(=S)N1c1ccccc1 do in these assays?
SW480 rerep: inconclusive; PINK1 modulator: -3%; MCF10A rereplic: 1%; 12-LOX inh: 16µM*; KB-3-1 tox: inactive; KB-V1 MDR tox: inactive

Results for COc1ccc(CCNC(=O)C2CCN(Cc3nc(-c4ccccc4C)oc3C)CC2)cc1OC ?
SW480 rerep: 2%; PINK1 modulator: -2%[38.3 µM]; MCF10A rereplic: 22%; 12-LOX inh: 0%; KB-3-1 tox: inconclusive; KB-V1 MDR tox: 7.3µM*

What do the screens show for `CCCCCCCCS(=O)CCCl` (centres undefined)?
12-LOX inh: -22%

Results for COC(=O)c1ccc(NC(=O)N2CCC3(CC2)CC(N2CCCC2)CCO3)cc1 (centres undefined) ?
12-LOX inh: 32%

Results for Cc1cc2c(c(=O)n1Cc1ccccn1)C(c1cc3c(cc1Br)OCO3)C(C#N)=C(N)O2 (centres undefined) ?
12-LOX inh: 7%

What do the screens show for `Cc1sc(NC(=O)c2ccco2)c(CN2CCN(c3ccc(F)cc3)CC2)c1C`?
SW480 rerep: 1%; PINK1 modulator: 4%; MCF10A rereplic: 11%; 12-LOX inh: -25%; KB-3-1 tox: inactive; KB-V1 MDR tox: inconclusive

Results for CN(c1cccc(NC(=O)Nc2cccc(Cl)c2)c1)S(C)(=O)=O ?
SW480 rerep: -2%; PINK1 modulator: inconclusive; MCF10A rereplic: 12%; 12-LOX inh: inconclusive; KB-3-1 tox: inactive; KB-V1 MDR tox: inconclusive

Results for CCn1cc(S(=O)(=O)c2ccc(Cl)cc2)c(=O)c2cc(OC)ccc21 ?
SW480 rerep: -7%; PINK1 modulator: 3%; MCF10A rereplic: 4%; 12-LOX inh: 4%; KB-3-1 tox: inactive; KB-V1 MDR tox: 15µM*

How did COc1ccc(-c2ccc(C(=O)Nc3ccc(NC(C)=O)cc3)c3occc23)c(C)c1 do in these assays?
PINK1 modulator: 13%; 12-LOX inh: inconclusive; KB-3-1 tox: inactive; KB-V1 MDR tox: inactive

How did Cn1cc(CN2C[C@@H](F)[C@@H](OCc3nc4ncccc4[nH]3)C2)c2ccccc21 do in these assays?
12-LOX inh: 2%[176 µM]

How did O=S(=O)(O)NCCCO do in these assays?
12-LOX inh: 6%

What do the screens show for `CSc1ccccc1NC(=O)Nc1cccc(Cl)c1Cl`?
SW480 rerep: 6%; PINK1 modulator: 21%[38.3 µM]; MCF10A rereplic: 23µM*; 12-LOX inh: -3%; KB-3-1 tox: inactive; KB-V1 MDR tox: inconclusive

Results for CCOc1ccc(CSCCNC(=S)Nc2ccc(OC)cc2)cc1 ?
SW480 rerep: 3%; PINK1 modulator: 4%; MCF10A rereplic: 5%; 12-LOX inh: 45µM*; KB-3-1 tox: inconclusive; KB-V1 MDR tox: inconclusive

What do the screens show for `CC(C)n1nc(C(=O)OC/C(O)=C(\C#N)c2nc3ccccc3[nH]2)c2ccccc2c1=O`?
12-LOX inh: -11%
